Laboratory results: PubChem BioAssay AID652105 (National Center for Advancing Translational Sciences (NCATS), 2013)
Screen size: about 330,000 compounds; about 4,100 (1.2%) were called active. About 2% were inconclusive and are not listed. The list comes from a sample in which actives are over-represented; it also holds similar structures and randomly drawn compounds. Unmarked numbers belong to inactive results. Rule for the calls: active = max response of -50% or lower; inconclusive = between -30% and -50%; inactive = -30% or higher.

target: Phosphatidylinositol 5-phosphate 4-kinase type-2 alpha (Homo sapiens) (UniProt P48426); experiment: qHTS for Inhibitors of phosphatidylinositol 5-phosphate 4-kinase (PI5P4K); settings: PI5P4Kalpha enzyme, ADP-Glo luminescence, 60 min; hits give low values; note: value at the top dose of about 77 µM
Sequence (P48426 whole entry, looked up): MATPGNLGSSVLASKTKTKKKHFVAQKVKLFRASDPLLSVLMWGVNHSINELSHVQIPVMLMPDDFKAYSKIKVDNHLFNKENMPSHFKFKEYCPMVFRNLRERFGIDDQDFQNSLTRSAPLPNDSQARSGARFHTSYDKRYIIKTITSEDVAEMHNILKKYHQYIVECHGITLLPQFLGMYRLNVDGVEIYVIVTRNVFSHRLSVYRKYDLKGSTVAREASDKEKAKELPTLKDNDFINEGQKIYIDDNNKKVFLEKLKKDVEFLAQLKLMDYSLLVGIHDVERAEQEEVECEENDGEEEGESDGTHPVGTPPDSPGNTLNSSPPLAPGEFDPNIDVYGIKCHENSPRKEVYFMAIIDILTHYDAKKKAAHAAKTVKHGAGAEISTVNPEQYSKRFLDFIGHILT
Procedure, shortened: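 Compounds were pin-transferred onto PI5P4Kalpha and substrate in HEPES pH 7.4 buffer with EGTA, CHAPS and 5% DMSO. ATP (5 microM final) started the reaction, which ran 60 minutes at room temperature before ADP-Glo detection.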
% is set by controls: 0 for no effect and ±100 for the full control effect.

Row | SMILES | max response
1 | COc1cccc(/C=C2\SC(=S)N(CCCC(=O)N3CCOCC3)C2=O)c1 | 1.86%
2 | COC(=O)[C@@]12C[C@@H](CC(=O)NCCCCc3ccccc3)C(=O)N(CCc3ccc(OC)c(OC)c3)C1=CCC(C)(C)C2 | 21.2%
3 | Cc1ccc(OCc2n[nH]c(=S)n2-c2ccccc2)cc1 | -0.211%
4 | COc1cc2c(=O)n(C)c3ccccc3c2cc1OC | 1.08%
5 | CN(C)/N=C/c1cc(Cl)cc([N+](=O)[O-])c1O | -13.3%
6 | O=C(OCc1ccccc1)N1CCC2CC1c1ccc(-c3ccc4c(c3)OCO4)cc12 (configuration not stated) | 14.4%
7 | CCCOc1ccc(C2C(C(=O)c3ccc(C)o3)=C(O)C(=O)N2CCCn2ccnc2)cc1 (configuration not stated) | -23%
8 | COc1cccc(-c2cc3nc(NCc4ccccc4OC)n(C)c(=O)c3s2)c1 | 21.3%
9 | Cc1cc(NC(=O)CSc2nnc(-c3ccco3)n2N)no1 | -9.01%
10 | CC(=O)N(CC1CCCO1)C1(C(=O)NC2CCCC2)CCCCC1 (configuration not stated) | 8.44%
11 | COc1ccc(S(=O)(=O)N(C)C[C@H]2OCc3cnnn3CCCC(=O)N([C@H](C)CO)C[C@H]2C)cc1 | 3.6%
12 | Oc1[nH]c2ccc(Br)cc2c1N=Nc1nn[nH]n1 | -58.4% (active)
13 | CC(=O)Nc1cccc(-c2cc(NC(C)=O)c3ncc(-c4ccccc4)n3c2)c1 | -5.78%
14 | CC(C)C[C@@H](COCc1ccc(Cl)cc1)N1CCN(C(=O)c2ccc(Cl)cc2Cl)CCC1=O | 15.2%
15 | O=C1C(Cl)=C(Oc2ccccc2)C(=O)c2ccccc21 | -95.6% (active)
16 | CCOC(=O)[C@]12CCCC=C1N(CCC1=CCCCC1)C(=O)[C@H](CC(=O)N1CCCCC1)C2 | -3.48%
17 | CC(C)(C)C1C/C(=C/c2ccco2)C(=O)/C(=C/c2ccco2)C1 (configuration not stated) | -12.4%
18 | O=[N+]([O-])c1ccc(N2CCSCC2)cc1O | -3.3%
19 | COc1cccc(/C=N/NC(=O)c2[nH]nc3c2CCc2ccccc2-3)c1O | -53% (active)
20 | O=C(COc1ccccc1)Nc1ccc(C(=O)N2CCCC2)cc1 | 6.33%
21 | COc1ccc(NC(=O)c2cc(-c3cc(OC)c(OC)c(OC)c3)nc3ccccc23)c(OC)c1 | 2.36%

Row | SMILES | max response
22 | CC(C)(C)CC(=O)Nc1nc(C(N)Cc2ccc(C(F)(F)F)cc2)cs1 (configuration not stated) | 0.168%
23 | COC(=O)[C@]12CCCCC=C1N(CCC1=CCCCC1)C(=O)[C@H](CC(=O)NCC1CCCCC1)C2 | 7.3%
24 | CCNC(=O)c1cc2c(c(-c3cccc(-c4cncnc4)c3)n1)[C@H](CCO)N(C(C)=O)C2 | 1.34%
25 | CC1=C(C(=O)OCc2ccccc2)C(c2ccc(C(F)(F)F)cc2)NC(=O)N1CCCCCC(=O)O (configuration not stated) | -6.37%
26 | COc1ccc(C)cc1-n1nnnc1SCc1nc2ccccc2c(=O)[nH]1 | -6.87%
27 | COc1cccc(CNC(=O)CN2C(=O)NC(Cc3ccccc3)(c3ccccc3)C2=O)c1 (configuration not stated) | -83.2% (active)
28 | COc1cccc2c1C(=O)c1c(O)c3c(c(O)c1C2=O)CC(O)(C(C)=NNC(=O)c1ccc(Cl)c(Cl)c1)CC3OC1CC(N)C(O)C(C)O1 (configuration not stated) | -61.1% (active)
29 | CCC(CC)C(C(=O)NC1CCCC1)N1CCN(c2cc(C)nc3ccccc23)CC1 (configuration not stated) | -1.13%
30 | COC(=O)C1=C(C(=O)OC)C(c2cc([N+](=O)[O-])ccc2O)c2sc(=O)[nH]c2S1 (configuration not stated) | -81% (active)
31 | Cc1ccc(S(=O)(=O)Oc2ccc(/C=N/NC(=O)c3ccncc3)cc2)cc1 | 3.82%
32 | O=C(N/N=C/c1ccc([N+](=O)[O-])cc1)c1c[nH]c2ccccc12 | 1.35%
33 | Cc1ccccc1Nc1nnc(SCC(=O)c2cc3ccccc3o2)s1 | -19.3%
34 | COc1ccc(-c2cc3nc(NCCOc4ccccc4)ccn3n2)cc1 | 23.5%
35 | CCN(CC)C(=O)CSC(Nc1cccc(F)c1)=C(C#N)C#N | -66.7% (active)
36 | CCOC(=O)C1C(C)C(C(C)(C)C)N(S(=O)(=O)c2ccc(C)cc2)C1c1ccccc1 (configuration not stated) | 6.25%
37 | OC(c1cc(Cl)cc(Cl)c1)c1ncc(-c2ccccc2C(F)(F)F)[nH]1 (configuration not stated) | 14.3%
38 | COc1ccc(-c2cc(NC(C)=O)c3ncc(-c4cc(OC)c(OC)c(OC)c4)n3c2)cn1 | -8.79%
39 | COC(=O)c1c(C)c(C)nc(N)c1C#N | 1.33%
40 | O=[N+]([O-])c1cc(Cl)cc(/C=N/NC(=S)Nc2cc(S(=O)(=O)N3CCOCC3)ccc2Cl)c1O | -78.8% (active)
41 | COCCCNC(=O)c1ccc(-c2c(C)noc2C)c2ccoc12 | -2.64%
42 | S=c1[nH]nc2c3c4c(sc3ncn12)CCCC4 | -58.2% (active)

Row | SMILES | max response
43 | COc1cc(CN2CC(C)CC(C)C2)cc([N+](=O)[O-])c1O (configuration not stated) | 0.224%
44 | NC(Cc1ccccc1)c1csc(Nc2cc(Oc3ccccc3)ncn2)n1 (configuration not stated) | 1.15%
45 | Cc1ccc(S(=O)(=O)N2CCC(=O)N([C@H](COCc3ccccc3)C(C)C)CC2)cc1 | -1.43%
46 | CN1CCN(C(=O)c2ccc(NC(=O)c3ccc(Br)o3)cc2)CC1 | -0.458%
47 | CC(C)Nc1nnc(SCC(=O)c2c[nH]c3ccccc23)s1 | -3.57%
48 | CN(C(=O)COC(=O)Cc1ccccc1[N+](=O)[O-])C1CCS(=O)(=O)C1 (configuration not stated) | 1.78%
49 | CCCNC(=O)c1cc(C2CCCCN2S(=O)(=O)c2ccc(C#N)cc2)on1 (configuration not stated) | 7.08%
50 | O=C(C[C@H]1C[C@@H]2c3cc(NC(=O)C4CCC4)ccc3O[C@@H]2[C@H](CO)O1)NC1CCCCC1 | -3.63%
51 | COc1cccc2c(C)c(C(=O)O)[nH]c12 | -63.9% (active)
52 | CC(=O)c1sc2nc(SCC(=O)N3CCCCC3)[nH]c(=O)c2c1C | -59.2% (active)
53 | CN(C)c1cccc(NC(=O)c2ccc(-c3ccc(F)c(F)c3)c3ccoc23)c1 | 2.45%
54 | N#Cc1cccc(NC(=O)c2cc(C3CCCCN3C(=O)CCc3ccccc3)on2)c1 (configuration not stated) | -3.06%
55 | CC(C)Nc1nc(NCCOc2ccccc2Cl)c2sccc2n1 | -24.4%
56 | Cc1ccc(C(=O)Nc2ccc3c(c2)OCO3)cc1S(=O)(=O)N1CCCCC1 | 0.934%
57 | CCOC(=O)[C@]12CCCC=C1N(Cc1ccc3c(c1)OCO3)C(=O)[C@H](CC(=O)NCc1cccs1)C2 | 3.13%
58 | CCCCC(=O)NNC(=S)NC(=O)C(c1ccccc1)c1ccccc1 | -62.6% (active)
59 | O=C(NC(=S)Nc1ccc(S(=O)(=O)N2CCOCC2)cc1)c1ccccc1[N+](=O)[O-] | -13.4%
60 | COc1cc(Cn2c3ccc(NC(=O)CC(C)c4ccccc4)cc3c(=O)n2C)ccc1F (configuration not stated) | 2.27%
61 | CS(=O)(=O)c1ccc2nc(NC(=O)c3ccc(Cl)nc3)sc2c1 | -8.02%
62 | CCOC(=O)c1ccc2c(c1)nc(C)n2CC | 0.903%
63 | COc1cc2cc(C(=O)N/N=C/c3cccc(OC)c3OC)[nH]c2cc1OC | 0.853%

Row | SMILES | max response
64 | O=C(c1ccc(CS(=O)Cc2ccccc2Cl)o1)N1CCN(c2ccccc2)CC1 (configuration not stated) | -2.59%
65 | COc1ccc(-c2cc(C(=O)Nc3ccccc3O)c3ccccc3n2)cc1 | -106% (active)
66 | CC(=O)Nc1ccc(S(=O)(=O)Oc2ccc(/C=N/N=C3/NC(=O)C(CC(=O)O)S3)cc2)cc1 (configuration not stated) | -65% (active)
67 | CC(=O)Nc1ccc(C=Cc2ccc([N+](=O)[O-])cc2)cc1 | -5.32%
68 | COc1cccc(-c2nc3nc(C)cc(C)n3c2NC2CCCCC2)c1 | -7.02%
69 | Nc1ncnc2c1ncn2[C@@H]1O[C@H](C(=O)NS(=O)(=O)c2c(Cl)nc3sccn23)[C@@H](O)[C@H]1O | -5.36%
70 | CC(=O)c1ccc(S(=O)(=O)N2CCC3(CC2)OCCO3)cc1 | 1.8%
71 | CN1CCN(/N=C/c2ccc(-c3ccc([N+](=O)[O-])cc3)o2)CC1 | -0.908%
72 | O=C(NCc1cccc(C(F)(F)F)c1)c1ccc2sc(COCCO)nc2c1 | -7.68%
73 | COc1ccc(Cc2nnc(NS(=O)(=O)Cc3ccccc3)s2)cc1 | -3.92%
74 | COc1cc2ccccc2cc1C(=O)Nc1ccc(N2CCOCC2)cc1 | 5.82%
75 | CC(=O)C1=CCC(c2ccccc2)N(S(=O)(=O)c2ccc(C)cc2)C1 (configuration not stated) | -0.133%
76 | CCC(C)Cn1c(O)cc2nn(-c3nc4ccccc4s3)c(=O)c-2c1C (configuration not stated) | -79.1% (active)
77 | Cn1c(SCC(=O)NC2CCCCC2)nnc1-c1cc2ccccc2o1 | 1.01%
78 | NC(c1ccccc1)c1csc(NC(=O)Nc2cccc(C(F)(F)F)c2)n1 (configuration not stated) | -16.7%
79 | CCN(CCN(C)C)C(=O)c1ccc2nc(C)c(N(C)C(=O)CCc3ccccc3)n2c1 | 10.1%
80 | CCCCCCCCN1C(=O)[C@H](CC(=O)NCC23CC4CC(CC(C4)C2)C3)C[C@@]2(C(=O)OC)CCCCC=C12 | 8.08%
81 | Cc1cc(C)n2c(NCc3ccccc3)c(CC(C)C)nc2n1 | -0.19%
82 | CCCc1nc2c3ccccc3ccn2c1Cc1ccccc1C(F)(F)F | -0.571%
